Where a name gives a salt, the structure may show the parent alone. ± gives the standard deviation of the averaged measurements.
What was measured:
[1] = tested on: E18 rat cortical neuron-glia co-culture; test: fiber score / MBP score (myelination specific beyond OL differentiation) (ratio); higher = more myelination-specific MBP alignment; conditions: treatment time: 8 days (DIV5-DIV13)
Procedure, shortened: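 Library compounds were applied at 1 or 5 µM in myelination medium, DIV5 to DIV13, to primary E18 rat cortical co-cultures grown at 20,000 cells/well in 96-well plates. After 4 % paraformaldehyde fixation and MBP/Olig2/DAPI immunostaining, four 10X fields per well in duplicate wells were scored. Each value is continuous MBP fiber length per Olig2+ nucleus divided by thresholded MBP area × intensity per Olig2+ nucleus.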

[2] = tested on: E18 rat cortical neuron-glia co-culture; test: myelination (MBP fiber length per Olig2+ nucleus), % of 1 µM DAPT response (DMSO = 0) (% of DAPT); higher = more myelination, active = 50 or more; conditions: treatment time: 8 days (DIV5-DIV13)
Procedure, shortened: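 Library compounds at 1 or 5 µM in myelination medium were applied from DIV5 to DIV13 to papain-dissociated E18 rat cortical co-cultures seeded at 20,000 cells/well on poly-d-lysine/laminin 96-well plates. Fixed cells (4 % paraformaldehyde) were immunostained for MBP and Olig2 with DAPI, and four 10X fields were analysed in each duplicate well. Continuous straight MBP fiber length per Olig2+ nucleus was set to 0 for 0.1 % DMSO and to 100 for a 1 µM positive control.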

Row | SMILES | fiber score / MBP score ([1]; 1 µM) | fiber score / MBP score ([1]; 5 µM) | myelination ([2]; 1 µM) | myelination ([2]; 5 µM)
1 | O=c1c(O[C@@H]2O[C@H](CO)[C@@H](O)[C@H](O)[C@H]2O)c(-c2ccc(O)c(O)c2)oc2cc(O)cc(O)c12 [Isoquercitrin] | 1.09 | 0.826 | 1.55 (inactive) | -11.7 (inactive)
2 | Nc1nc2ccc(Cl)cc2c2nc(-c3ccco3)nn12 | 0.556 | 0.773 | -37.8 (inactive) | -3.25 (inactive)
3 | C=C1/C(=C\C=C2/CCC[C@]3(C)[C@@H]([C@H](C)CCCC(C)(C)O)CC[C@@H]23)C[C@@H](O)C[C@@H]1O [Calcitriol] | 0.737 | 0.531 | -11.1 (inactive) | 6.28 (inactive)
4 | Cn1ccnc1S [Methimazole] | 0.372 | 0.312 | -14.3 (inactive) | -15.9 (inactive)
5 | CNCCCC12CCC(c3ccccc31)c1ccccc12 [Maprotiline] | 0.656 | 0.581 | -27.8 (inactive) | -25.1 (inactive)
6 | Cc1ccccc1C(OCCN(C)C)c1ccccc1 (configuration not stated) [Orphenadrine] | 0.693 ± 0.21 | 0.896 ± 0.071 | -7.59 (inactive) | -2.71 (inactive)
7 | Oc1ncnc2[nH]ncc12 [Allopurinol] | 1.01 | 0.903 | 6.93 (inactive) | -0.27 (inactive)
8 | NNC(=O)c1ccncc1 [Isoniazid] | 0.85 | 0.914 | -1.03 (inactive) | 0.697 (inactive)
9 | Nc1ncnc2c1ncn2[C@@H]1O[C@H](CO)[C@@H](O)[C@H]1O [Adenosine] | 1.08 | 0.875 | -4.96 (inactive) | -4.36 (inactive)
10 | COc1cc(C(=O)NS(=O)(=O)c2ccccc2C)ccc1Cc1cn(C)c2ccc(NC(=O)OC3CCCC3)cc12 [Zafirlukast] | 0.627 | 0.714 | -12.3 (inactive) | -4.26 (inactive)
11 | Cc1ccc(-c2cc(C(F)(F)F)nn2-c2ccc(S(N)(=O)=O)cc2)cc1 [Celecoxib] | 0.757 | 1.01 | -5.22 (inactive) | -0.0582 (inactive)
12 | O=C(O)CCCc1ccccc1 [4-Phenylbutyric acid] | 1.07 | 0.747 | 10.1 (inactive) | -8.79 (inactive)
13 | C[C@@H]1C[C@H]2[C@@H]3CCC4=CC(=O)C=C[C@]4(C)[C@@]3(F)[C@@H](O)C[C@]2(C)[C@@]1(O)C(=O)CO [Dexamethazone] | 0.866 | 0.845 | -1.63 (inactive) | -0.917 (inactive)
14 | C[N+]1(C)CCC(OC(=O)C(O)(c2ccccc2)C2CCCC2)C1 (configuration not stated) [Glycopyrrolate] | 0.689 ± 0.14 | 0.888 ± 0.085 | -12.1 (inactive) | -2.31 (inactive)
15 | COc1cc(C(=O)NC2CCCNC2)cc(OC)c1OC (configuration not stated) [Troxipide] | 0.692 | 0.803 | -15.3 (inactive) | -5 (inactive)
16 | CC(=O)OCC(CCn1cnc2cnc(N)nc21)COC(C)=O [Famciclovir] | 0.681 | 0.977 | -22.4 (inactive) | -2.76 (inactive)
17 | Brc1c(NC2=NCCN2)ccc2nccnc12 [Brimonidine] | 0.915 | 0.784 | -13.9 (inactive) | -32 (inactive)
18 | CC#C[C@]1(O)CC[C@H]2[C@@H]3CCC4=CC(=O)CCC4=C3[C@@H](c3ccc(N(C)C)cc3)C[C@@]21C [Mifepristone] | 0.755 | – | -23 (inactive) | –
19 | CN(C/C=C/C#CC(C)(C)C)Cc1cccc2ccccc12 [Terbinafine] | 0.788 | – | -6.59 (inactive) | –
20 | Cc1ccc(O)c([C@H](CCN(C(C)C)C(C)C)c2ccccc2)c1 [Tolterodine] | 0.747 | – | -15.9 (inactive) | –
21 | CN(CCOc1ccc(CC2SC(=O)NC2=O)cc1)c1ccccn1 (configuration not stated) [Rosiglitazone maleate] | 0.752 ± 0.037 | – | -26.2 (inactive) | –
22 | CN1CCC(=C2c3ccccc3CC(=O)c3sccc32)CC1 [Ketotifen] | 1.03 | 0.58 | -0.199 (inactive) | -13.6 (inactive)
23 | CC1(C)O[C@@H]2C[C@H]3[C@@H]4CCC5=CC(=O)C=C[C@]5(C)[C@@]4(F)[C@@H](O)C[C@]3(C)[C@]2(C(=O)CO)O1 [Azmacort] | 0.687 | – | -5.49 (inactive) | –

From the supplement of paper PMC4840960
